Shown are actives, neighbours in structure and some others; about 4.1% of the full set was active somewhere.
TWEAK Fn14 block – inhibitors of TWEAK-Fn14 signaling, primary screen, luciferase reporter cells, uHTS. AID 1159606, 2016. inhibition, % at 10 µM. 2% of 360,000 active. TWEAK-stimulated Fn14 reporter cells, luciferase luminescence, 8 h; in the data active means inhibition above about 50%
TRPM1 prom inh – inhibitors of MITF-dependent TRPM1 promoter reporter, primary screen, cell-based, SK-MEL-5, single point, luciferase; 0.83% of 330,000 active; SK-MEL-5 TRPM1 promoter luciferase, 24 h; inhibition, % at 12.5 µM;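 active means mean inhibition across replicates of 60% or more, whatever share of single replicates reaches that level; inconclusive means some that reach 60%, reason not given; inactive means mean inhibition across replicates below 60%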
TROY signal inh – inhibitors of TROY-driven NF-kB signaling, primary screen, Q293 LMP1-TROYcd cells, NF-kB luciferase, uHTS; Q293 LMP1-TROYcd NF-kB luciferase reporter, 4 h; AID 1347056, 2019; inhibition, % at 10 µM; 0.98% of 360,000 active;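 active means compounds whose plate-normalised and pattern-corrected inhibition of the luciferase reporter signal at the single screening dose is 50% or more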
Shn3 3UTR inh – reduction of Shn3 3'UTR firefly luciferase signal, primary screen, Schnurri-3 inhibitor project, cell-based, Clone20 osteoblasts, set 2; Clone20 osteoblast Shn3 3'UTR firefly luciferase, 24 h; inhibition, % at 12.5 µM; 0.52% of 360,000 active; AID 588674, 2011;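 active means mean inhibition of at least 75% with every replicate also reaching 75%; inconclusive means mean inhibition at least 75% but some replicate below; inactive means mean inhibition below 75%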
EBV LMP1 NFkB – EBV LMP1-driven NF-kappaB luciferase reporter inhibitors, primary screen, cell-based, luminescence, single point. inhibition, % at 12.5 µM. 0.69% of 350,000 active. AID 504558, 2011. LMP1-induced NF-kappaB luciferase reporter cells; in the data active means inhibition above about 41%; inconclusive means no clear call, values can overlap the other calls
Peg3 promoter – Peg3 promoter-driven luciferase inhibitors, primary screen, cell-based, HeLa, luciferase luminescence; inhibition, % at 20 µM; AID 588405, 2011; 1.7% of 360,000 active; HeLa PEG-Prom luciferase reporter, overnight;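 active means inhibition of at least 50% at 20 µM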
Of the large screens only hits and unclear results are named; the others gave an inactive call; ! = not active in a repeat.

CCn1c(C)c(C)c2cc(C(=O)N3CCc4ccccc4C3)ccc21	none (no result: EBV LMP1 NFkB)
CN(CCc1ccccc1)C(=O)c1ccc(NC(=O)Cc2ccc(NC(=O)C3CCCN(C(=O)CCc4ccccc4)C3)cc2)cc1 (stereo unspecified)	TWEAK Fn14 block 58
CN1CCN(NC(=O)/C=C/c2ccc(Br)cc2)CC1	none
Oc1ccc(C[C@H]2CNC(=S)N2CC2CCCN2C[C@H](Cc2ccc(O)cc2)N2C[C@H](Cc3ccc(O)cc3)N(CC3CCCCC3)C2=S)cc1 (stereo partly specified)	TWEAK Fn14 block 96.4
Cc1ccc(S(=O)(=O)c2ccc([N+](=O)[O-])o2)cc1	TWEAK Fn14 block 102, TRPM1 prom inh 96, TROY signal inh 59, Shn3 3UTR inh 95, EBV LMP1 NFkB inconclusive, Peg3 promoter 105
CC(C)C[C@H]1CNC(=S)N1CC1CCCN1C[C@H](CC(C)C)N1C[C@H](Cc2ccc(O)cc2)N(CC2CCCCCC2)C1=S (stereo partly specified)	Peg3 promoter 87.3
COc1cccc(C(=O)OCC(=O)Nc2ccc(N3CCOCC3)cc2)c1	none
Cc1c(CCOC(=O)C2C3CC4CC(C3)CC2C4)sc[n+]1CC(=O)c1ccc(Br)cc1 (stereo unspecified)	TRPM1 prom inh 95!, Peg3 promoter 101
CCc1ccc(NC(=O)COc2ccc(/C=C(/C#N)c3nc4ccccc4[nH]3)cc2OC)cc1	Peg3 promoter 57
CC(=O)Nc1ccc(/C(C)=N/Nc2nc(Nc3ccccc3)nc(N3CCOCC3)n2)cc1	none
Cc1cc(C)cc(NC(=O)COC(=O)Cc2ccccc2F)c1	TWEAK Fn14 block 75 (no result: TRPM1 prom inh)
COc1ccc(/C=C\c2cc(OC)c(OC)cc2CC[N+](C)(C)C)cc1OC	none
OCCNC(=S)NCCc1ccccc1	none
C=C1C(=O)O[C@H]2C[C@H]1[C@@H](OC(C)=O)C/C(C)=C/CC/C(C)=C\CC[C@]2(C)O	TWEAK Fn14 block 86, TRPM1 prom inh 99, EBV LMP1 NFkB 48, Peg3 promoter 89
CC(C)N(C(=O)[C@H]1C[C@H](CC(=O)NCCCN(C)C)C(=O)N2CCc3c([nH]c4ccc(Cl)cc34)[C@]12C)C(C)C	none
CCN(CC)S(=O)(=O)c1ccc(C)c(NC(=S)N2CCN(C/C=C/c3ccccc3)CC2)c1	Shn3 3UTR inh 88
Cc1ccc(S(=O)(=O)N2CCOCC2)cc1NC(=O)c1cc(-c2ccccn2)nc2ccccc12	Peg3 promoter 90
COc1ccc(N=[N+]([O-])c2ccc(OC)cc2)cc1	TWEAK Fn14 block 62.3
COc1ccc(/C=N/NC(=O)c2cc3cc(OC)c(OC)cc3[nH]2)cc1	none
CC1CCCC(NC(=O)NC(=O)CCl)C1C (stereo unspecified)	TRPM1 prom inh 71.1, Peg3 promoter 51.4
COc1cc2nc(N3CCN(C(=O)[C@H]4COc5ccccc5O4)CC3)nc(N)c2cc1OC	none
CCC(=O)OCOc1ccc(/C=C2/CCC(CN(C)C)C2=O)cc1 (stereo unspecified)	TRPM1 prom inh 67, Peg3 promoter 100
COc1ccc(-c2cn[nH]c2-c2ccc(OCc3ccc([N+](=O)[O-])cc3)cc2O)cc1OC	TWEAK Fn14 block 83 (no result: Shn3 3UTR inh)
CC(C)(C)C1CCc2c(sc(NC(=O)CSc3ncn[nH]3)c2C#N)C1 (stereo unspecified)	none
CN1CCN(C(=O)CCN2C(=O)/C(=C/c3ccccc3Cl)SC2=S)CC1	Peg3 promoter 59.2
O=c1[nH]c(=S)[nH]c2c1C(c1ccc(F)cc1)OC(CCC(F)(F)F)C2 (stereo unspecified)	none (no result: TRPM1 prom inh, EBV LMP1 NFkB)
Cc1cc(C)c(S(=O)(=O)N2CCN(C(=O)c3cc(=O)[nH]c4ccccc34)CC2)c(C)c1	none
Cc1ccc(-c2cc(C(=O)Nc3cc(C(=O)O)ccc3C)c3ccccc3n2)cc1	none
Cc1cccc(NC(=O)CN2CCN(C(=O)c3oc4c(Cl)cccc4c3C)CC2)c1C	none
CC1(C)CC(=O)C2=C(C1)N(c1cccc(Cl)c1)C(=O)NC2(C(F)(F)F)C(F)(F)F	none
c1ccc(COc2cccc(CN3CCCCC3)c2)cc1	TWEAK Fn14 block 103
C/C(=N\NC(=S)Nc1cc(S(=O)(=O)N2CCOCC2)ccc1Cl)c1ccccc1F	Peg3 promoter 52.6
O=C(ONC1=NCCCCC1)c1ccc(Cl)cc1	Peg3 promoter 101
COc1ccc(OCC(=O)Nc2nccs2)cc1	TWEAK Fn14 block 81, EBV LMP1 NFkB inconclusive
COc1ccc(-n2c(=O)c(CCC(=O)NCCc3ccccc3F)nc3ccccc32)cc1	none
CC(C)c1ccc(/C=C/C(=O)Nc2nc3ccc([N+](=O)[O-])cc3s2)cc1	none
